# From the supplement of paper PMC7801607
# Tested on: CHO
# Experiment: % viability of CHO cells (MTT); higher = less toxic
# Conditions: 20 µM; 48 h
# In short: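 Percent viability of CHO cells, relative to untreated cells, was read colorimetrically by tetrazolium (MTT) assay. Cells were seeded at 10^6 cells/well and treated for 48 h with compound at 2 or 20 µM in fresh medium.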
row,SMILES,% viability of CHO cells
1,C[C@@H](c1nc(-c2ccc(C#N)cc2)cs1)[C@](O)(Cn1cncn1)c1ccc(F)cc1F,99.8%
2,O=C(Nc1ccccc1)N(Cc1cc(Br)ccc1O)c1ccc(F)cc1,61.3%
3,O=C(NC1CCCc2c1[nH]c1ccc(Cl)cc21)c1ccccn1 (stereo unspecified),102%
4,O=C(CSc1nnc(Br)n1-c1ccc(C2CC2)c2ccccc12)Nc1ccc(C(=O)O)cc1Cl,61.4%
5,O=C(NN1C(=O)[C@@H]2C3C=CC([C@H]4C[C@@H]34)[C@@H]2C1=O)c1ccc(C(F)(F)F)cc1,120%
6,CO[C@@]1(NC(=O)Cc2cccs2)C(=O)N2C(C(=O)O)=C(COC(N)=O)CS[C@@H]21,143%
7,c1ccc(-c2nnc3c4ccccc4c(N4CCNCC4)nn23)cc1,91.4%
8,O=C(O)c1ccccc1Sc1ncnc2sc3c(c12)CCC3,89.7%
9,CCNC(=O)Nc1cc2c(-c3ccnc(C)c3)ccc(CNC(=O)OC)c2cn1,58.1%
10,COc1c(F)c(F)cc2c(=O)c(C(=O)O)cn(C3CC3)c12,80.7%
11,COC1CC2CCC(C)C(O)(O2)C(=O)C(=O)N2CCCCC2C(=O)OC(C(C)CC2CCC(OCCO)C(OC)C2)CC(=O)C(C)/C=C(\C)C(O)C(OC)C(=O)C(C)CC(C)/C=C/C=C/C=C/1C (stereo unspecified),106%
12,O=C(Nc1nnc(-c2ccccc2)o1)c1ccc(F)cc1,114%
13,O=C(O)C(Cc1c[nH]c2ccccc12)N1C(=O)c2ccccc2C1=O (stereo unspecified),92%
14,O=C(NCc1ncc(C(F)(F)F)cc1Cl)c1c(Cl)cccc1Cl,72.6%
15,CC(C)(C)NC(=O)[C@@H]1C[C@@H]2CCCC[C@@H]2CN1C[C@@H](O)[C@H](Cc1ccccc1)NC(=O)[C@H](CC(N)=O)NC(=O)c1ccc2ccccc2n1,114%
16,N#Cc1cc([N+](=O)[O-])ccc1Oc1ccccc1Cl,84.9%
17,O=c1nc(N2CCN(CC3CCCCC3)CC2)sc2c([N+](=O)[O-])cc(C(F)(F)F)cc12,112%
18,[N-]=[N+]=N[C@H]1C[C@H](n2ccc(=O)[nH]c2=O)O[C@@H]1CO,102%
19,Cc1onc(-c2ccccc2Cl)c1C(=O)N[C@@H]1C(=O)N2[C@@H]1SC(C)(C)[C@@H]2C(=O)O,143%

row,SMILES,% viability of CHO cells
1,O=C(c1ccccc1)N1CCN(c2ccccc2NC(=O)C(Cl)(Cl)Cl)CC1,74.3%
2,O=[N+]([O-])c1cn(Cc2nc(O)nc(O)c2Br)cn1,109%
3,CCc1nc2ccc(Cl)cn2c1C(=O)NCc1ccc(N2CCC(c3ccc(OC(F)(F)F)cc3)CC2)cc1,113%
4,Cc1ccc(C)c(OCCCCCCN2C[C@H](O)[C@@H](O)[C@H](O)[C@H]2CO)c1,110%
5,COc1cc(Cc2cc(N)nc(N)n2)cc(OC)c1OC,103%
6,O=C(Cn1cnc2ccccc2c1=O)Nc1ccccc1,84.1%
7,CC[C@H](NC(=O)[C@H](C)NC)C(=O)N1C[C@@H](O)C[C@H]1Cc1c(-c2[nH]c3cc(F)ccc3c2C[C@@H]2C[C@H](O)CN2C(=O)[C@H](CC)NC(=O)[C@H](C)NC)[nH]c2cc(F)ccc12,117%
8,O=C(N[C@H](CCS)C(=O)N[C@H](Cc1ccccc1)C(=O)O)c1cc2ccccc2[nH]1,74.3%
9,CCCCCCCc1[nH]c2ccccc2c(=O)c1O,107%
10,CN1CCN(Cc2ccc(-c3cnc4[nH]cc(-c5ccc6[nH]ccc6c5)c4c3)cc2)CC1,26.3%
11,CCc1oc2ccccc2c1C(=O)c1ccc(O)cc1,112%
12,C=CCc1cc(Cc2cnc(N)nc2N)cc(OC)c1O,105%
13,CC1(C)C[C@H]1C(=O)N/C(=C\CCCCSC[C@@H](N)C(=O)O)C(=O)O,49.5%
14,CCCCc1ccc(S(=O)(=O)Nc2cc(C)on2)cc1,124%
15,O=c1ccc2ncc(=O)n3c2n1CC3CN1CCC(NCc2cc3c(cn2)OCCC3)CC1 (stereo unspecified),97.3%
16,C=C[C@]1(C)C[C@@H](OC(=O)CS[C@@H]2C[C@H]3CC[C@@H](C2)N3C)[C@]2(C)[C@H](C)CC[C@]3(CCC(=O)[C@H]32)[C@@H](C)[C@@H]1O,48.9%
17,CN(C/C=C/C#CC(C)(C)C)Cc1cccc2ccccc12,117%
18,O=C(O)CCNC(=O)c1ccccc1,60.6%
19,Nc1nc(NC2Cc3ccc(F)cc3C2)nc(N2CCCCC2)n1 (stereo unspecified),79.3%

# Tested on: HepG2-A16-CD81;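 further: HepG2-A16-CD81 hepatoma cells plated as in the liver-stage assay but without sporozoites, with DMSO wells as negative and 25 µM puromycin as positive control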
# Experiment: % inhibition of HepG2 viability (CellTiter-Glo); higher = more toxic
# Conditions: 5 µM
row,SMILES,% inhibition of HepG2 viability
1,C[C@@H](c1nc(-c2ccc(C#N)cc2)cs1)[C@](O)(Cn1cncn1)c1ccc(F)cc1F,3.07%
2,O=C(Nc1ccccc1)N(Cc1cc(Br)ccc1O)c1ccc(F)cc1,-2.44%
3,O=C(NC1CCCc2c1[nH]c1ccc(Cl)cc21)c1ccccn1 (stereo unspecified),20.7%
4,O=C(CSc1nnc(Br)n1-c1ccc(C2CC2)c2ccccc12)Nc1ccc(C(=O)O)cc1Cl,-1.62%
5,O=C(NN1C(=O)[C@@H]2C3C=CC([C@H]4C[C@@H]34)[C@@H]2C1=O)c1ccc(C(F)(F)F)cc1,-2.51%
6,CO[C@@]1(NC(=O)Cc2cccs2)C(=O)N2C(C(=O)O)=C(COC(N)=O)CS[C@@H]21,-4.03%
7,c1ccc(-c2nnc3c4ccccc4c(N4CCNCC4)nn23)cc1,10.4%
8,O=C(O)c1ccccc1Sc1ncnc2sc3c(c12)CCC3,4.01%
9,CCNC(=O)Nc1cc2c(-c3ccnc(C)c3)ccc(CNC(=O)OC)c2cn1,5.56%
10,COc1c(F)c(F)cc2c(=O)c(C(=O)O)cn(C3CC3)c12,3.68%
11,COC1CC2CCC(C)C(O)(O2)C(=O)C(=O)N2CCCCC2C(=O)OC(C(C)CC2CCC(OCCO)C(OC)C2)CC(=O)C(C)/C=C(\C)C(O)C(OC)C(=O)C(C)CC(C)/C=C/C=C/C=C/1C (stereo unspecified),1.51%
12,O=C(Nc1nnc(-c2ccccc2)o1)c1ccc(F)cc1,8.93%
13,O=C(O)C(Cc1c[nH]c2ccccc12)N1C(=O)c2ccccc2C1=O (stereo unspecified),-0.93%
14,O=C(NCc1ncc(C(F)(F)F)cc1Cl)c1c(Cl)cccc1Cl,2.83%
15,CC(C)(C)NC(=O)[C@@H]1C[C@@H]2CCCC[C@@H]2CN1C[C@@H](O)[C@H](Cc1ccccc1)NC(=O)[C@H](CC(N)=O)NC(=O)c1ccc2ccccc2n1,10.9%
16,N#Cc1cc([N+](=O)[O-])ccc1Oc1ccccc1Cl,-4.08%
17,O=c1nc(N2CCN(CC3CCCCC3)CC2)sc2c([N+](=O)[O-])cc(C(F)(F)F)cc12,7.83%
18,[N-]=[N+]=N[C@H]1C[C@H](n2ccc(=O)[nH]c2=O)O[C@@H]1CO,-1.43%
19,Cc1onc(-c2ccccc2Cl)c1C(=O)N[C@@H]1C(=O)N2[C@@H]1SC(C)(C)[C@@H]2C(=O)O,-1.54%

row,SMILES,% inhibition of HepG2 viability
1,O=C(c1ccccc1)N1CCN(c2ccccc2NC(=O)C(Cl)(Cl)Cl)CC1,3.18%
2,O=[N+]([O-])c1cn(Cc2nc(O)nc(O)c2Br)cn1,-3.1%
3,CCc1nc2ccc(Cl)cn2c1C(=O)NCc1ccc(N2CCC(c3ccc(OC(F)(F)F)cc3)CC2)cc1,7.13%
4,Cc1ccc(C)c(OCCCCCCN2C[C@H](O)[C@@H](O)[C@H](O)[C@H]2CO)c1,4.29%
5,COc1cc(Cc2cc(N)nc(N)n2)cc(OC)c1OC,4.91%
6,O=C(Cn1cnc2ccccc2c1=O)Nc1ccccc1,-0.425%
7,CC[C@H](NC(=O)[C@H](C)NC)C(=O)N1C[C@@H](O)C[C@H]1Cc1c(-c2[nH]c3cc(F)ccc3c2C[C@@H]2C[C@H](O)CN2C(=O)[C@H](CC)NC(=O)[C@H](C)NC)[nH]c2cc(F)ccc12,15%
8,O=C(N[C@H](CCS)C(=O)N[C@H](Cc1ccccc1)C(=O)O)c1cc2ccccc2[nH]1,-0.7%
9,CCCCCCCc1[nH]c2ccccc2c(=O)c1O,24.8%
10,CN1CCN(Cc2ccc(-c3cnc4[nH]cc(-c5ccc6[nH]ccc6c5)c4c3)cc2)CC1,21.4%
11,CCc1oc2ccccc2c1C(=O)c1ccc(O)cc1,9.97%
12,C=CCc1cc(Cc2cnc(N)nc2N)cc(OC)c1O,7.8%
13,CC1(C)C[C@H]1C(=O)N/C(=C\CCCCSC[C@@H](N)C(=O)O)C(=O)O,-5.39%
14,CCCCc1ccc(S(=O)(=O)Nc2cc(C)on2)cc1,15.2%
15,O=c1ccc2ncc(=O)n3c2n1CC3CN1CCC(NCc2cc3c(cn2)OCCC3)CC1 (stereo unspecified),6.64%
16,C=C[C@]1(C)C[C@@H](OC(=O)CS[C@@H]2C[C@H]3CC[C@@H](C2)N3C)[C@]2(C)[C@H](C)CC[C@]3(CCC(=O)[C@H]32)[C@@H](C)[C@@H]1O,7.56%
17,CN(C/C=C/C#CC(C)(C)C)Cc1cccc2ccccc12,-4.35%
18,O=C(O)CCNC(=O)c1ccccc1,-2.32%
19,Nc1nc(NC2Cc3ccc(F)cc3C2)nc(N2CCCCC2)n1 (stereo unspecified),2.58%
